The values that follow come from ChEMBL document CHEMBL4513216, “Probing the Open Global Health Chemical Diversity Library for Multistage-Active Starting Points for Next-Generation Antimalarials” (ACS Infect Dis, 2020).

Out of some 68,000 compounds screened, about 2,700 (4%) showed an effect of 50% or more. Only a selection was taken, and strong results are over-represented in it overall.

The experiment has as its system Plasmodium berghei. The experiment is described as follows: Screen against P. berghei liver stage (PbLuc), transformed with Luciferase, at 2uM. It counts as functional, HepG2. The following applies: tested at 2 uM.
In the case of `CC(=O)N1CC[C@@H]2CN(Cc3ccncc3)S(=O)(=O)[C@@H]2CC1`, the INHIBITION is listed as -66.17%.

`CCOCCN1CCN(Cc2nnc(C3CC3)o2)CC1CC` (stereo not drawn): the INHIBITION was -0.55%.

Consider `Cc1cc(-c2ccc(=O)n(C3CCN(S(=O)(=O)N(C)C)CC3)n2)c(C)o1`, for which the INHIBITION stood at -34.37%.

Consider `Cc1cc(NS(=O)(=O)c2cccs2)ccc1-n1cccc1C(=O)O`, for which the INHIBITION was 50.17%.

On to `CCN1CCCC12CCCN(c1ncccn1)C2` (stereo not drawn), for which the INHIBITION is recorded as -23.31%.

In the case of `Cc1noc(C)c1CN1C(=O)[C@@H]2CC[C@H]1CN(Cc1cscn1)C2`, the INHIBITION was -55.91%.

In the case of `Clc1ccc2cccnc2c1CN1CCn2c(nnc2C2CC2)C1`, the INHIBITION is recorded as 55.36%.

Consider `CCN(C)C[C@@H]1CN(S(=O)(=O)c2ccc(OC)cc2)C[C@@H]1CO`, for which the INHIBITION is 76.82%.

On to `COc1ccc(-c2nnc(SC(C)C(=O)NCC(C)C)[nH]2)c(OC)c1` (stereo not drawn), for which the INHIBITION was 59.18%.

`Cn1ncc(C(=O)OCC2CC(=O)N(c3ccccc3)C2)c1C(F)F` (stereo not drawn): the INHIBITION is reported as 26.62%.

In the case of `CCS(=O)(=O)NC1CCCN(c2ccc(F)cc2C)C1=O` (stereo not drawn), the INHIBITION is -13.11%.

As for `CC(C)(C)c1nccc(C2(c3ccccc3Cl)CCNCC2)n1`, the INHIBITION came out at 2.06%.

Turning to `COCC(=O)N1CCC(c2ccc(OC)cc2)C1` (stereo not drawn), the INHIBITION is 56.21%.

As to `CCc1csc(C2CCCN(C(=O)c3ccc(=O)n(CC)n3)C2)n1` (stereo not drawn), the INHIBITION was 60.09%.

With `O=C(NC1CCC1)c1n[nH]c2c1CNCC2`, the INHIBITION is given as -29.3%.

For the compound `CC(C)CN1CCC(NCCNc2cccnc2)CC1`, the INHIBITION came to 2.06%.

Consider `O=C(CCc1cc(Cl)no1)N1CCC(c2cc3ncccc3cn2)CC1`, for which the INHIBITION stood at 15.72%.

As for `CCc1ccc(CN(C)Cc2nc(COc3ccccc3)no2)nc1`, the INHIBITION came out at 64.2%.

In the case of `CCOCC1CN(Cc2cnn(C)c2)Cc2c1cnn2CC` (stereo not drawn), the INHIBITION is -8.04%.

Regarding `CC(C)C(=O)N1CCCC(Cc2ncccn2)C1` (stereo not drawn), the INHIBITION is -24.73%.

Take `Cc1nc(-c2cccnc2)ncc1C(=O)N1CCCCC(N)C1` (stereo not drawn): the INHIBITION is listed as 6.22%.

For `CN(Cc1cccs1)c1cc(N2CCCC2CO)ncn1` (stereo not drawn), the INHIBITION worked out at -25.71%.

Turning to `Cc1c(C2N3CC4(C(C)C)CN2CC(C(C)C)(C3)C4=O)[nH]c(=O)[nH]c1=O` (stereo not drawn), the INHIBITION amounted to -2.5%.

Consider `O=C(CCC(=O)NCc1cccc(Br)c1)NCCN1CCCC1`, for which the INHIBITION is -64.94%.

As for `Cc1cnn(C2CCCN(C(=O)c3ccc(O)nc3)C2)c1` (stereo not drawn), the INHIBITION was 45.83%.

`CC(C)c1ccc(NS(=O)(=O)C=c2[nH]c(=O)n3cccc3c2=O)cc1`: the INHIBITION is on record as 9.43%.

Consider `Cc1csc(CCCNC(C)CC(=O)Nc2cccc(C)c2C)n1` (stereo not drawn), for which the INHIBITION is recorded as -77.68%.

Regarding `O=C(CNC(=O)Nc1c(F)cccc1Oc1ccccc1)NC1CC1`, the INHIBITION amounted to -40.7%.

As for `CC(=O)c1cn(CC(=O)NC(C(=O)O)C(C)C)c2ccccc12` (stereo not drawn), the INHIBITION is listed as -7.53%.

On to `COc1nc2ccn(CCNc3cc(C)ccn3)c(=O)c2cc1C#N`, for which the INHIBITION is recorded as 55.39%.

Turning to `O=C(Cc1ccco1)N1C[C@H]2CCC[C@@]2(COc2cccnc2)C1`, the INHIBITION worked out at -75.76%.

For `O=C1OC2(CCN(C3CCCOC3)CC2)CN1CCc1ccccc1` (stereo not drawn), the INHIBITION is -1.27%.

With `CS(=O)(=O)NCCCN1CCCC1c1ccccc1` (stereo not drawn), the INHIBITION is reported as 42.11%.

`CN1CC[C@H]2OCC[C@@]2(C(=O)NCCc2ccccn2)C1`: the INHIBITION turned out to be 23.81%.

Take `O=C(Nc1cc(CSCCO)ccn1)c1ccc(Cl)o1`: the INHIBITION is -32.88%.

For `Cc1ccccc1CN1CCC(CNc2ncnc3c2CCNCC3)C1` (stereo not drawn), the INHIBITION turned out to be 32.26%.

In the case of `Cn1cc(N2CCC(NC(=O)c3ccccc3Cl)C2=O)cn1` (stereo not drawn), the INHIBITION is reported as 28.95%.

`CC(C(=O)NCCOc1ccccc1)n1cncn1` (stereo not drawn): the INHIBITION is 26.76%.

On to `CC(C)(C)c1n[nH]cc1CNC1CCC(OCC(F)(F)F)CC1` (stereo not drawn), for which the INHIBITION was -8.63%.

Turning to `NC1CCc2nc(-c3ccncc3)nc(Nc3cccc(F)c3)c2C1` (stereo not drawn), the INHIBITION is -23.54%.

Turning to `CC(C)c1nnc2n1CCN(C(=O)c1ccc(Cn3cccc3)cc1)C2`, the INHIBITION is listed as 15.08%.

On to `Cc1noc2nc(C3CC3)c(Cl)c(C(=O)O)c12`, for which the INHIBITION worked out at -7.81%.

In the case of `O=C(NCCc1ccccc1)NCC(O)c1cccs1` (stereo not drawn), the INHIBITION is listed as 1.48%.

As for `CC(=O)Nc1ccc(C(=O)NCCCn2cccc2)cc1`, the INHIBITION turned out to be 30.58%.

With `CN1CCN(CCc2ncnn2-c2ccc3c(c2)OCO3)CC1`, the INHIBITION is listed as 65.76%.

Take `COC(=O)c1cccc(C(=O)N(C)Cc2ccsc2)c1`: the INHIBITION was -21.49%.

Regarding `Cc1ccc2cc(C(=O)N3CCN(C(=O)N(C)C)CC3)ccc2n1`, the INHIBITION is given as 7.02%.

Take `COc1cc(C(C)=O)ccc1OC12CCCN(CC1)C2` (stereo not drawn): the INHIBITION is -18.6%.

As to `CNC(=O)[C@@H](c1ccccc1OC)N1CCC[C@H]1C(=O)NC(C)(C)C`, the INHIBITION is reported as -1.63%.

Turning to `CC(C)Nc1ncnc2c1CCN(C(=O)NCc1cccc(F)c1)CC2`, the INHIBITION is recorded as -36.75%.

In the case of `Cc1ccc(C(=O)N2C[C@@H](NS(C)(=O)=O)[C@H](C(C)C)C2)cc1O`, the INHIBITION is on record as 51.72%.

On to `COc1ncccc1C(=O)NCCn1cnc(C)cc1=O`, for which the INHIBITION was -7.16%.

Turning to `Cc1cccc(CN2C[C@@H]3COC[C@]3(CNC(=O)c3cccn3C)C2)n1`, the INHIBITION is -26.91%.
